Reference: the supplement of paper PMC10849652
Targets with a hit are over-represented here; the source holds about 8,800 in all. About 0.5% of all pairs of compound and target were hits.

Assays:
Test in all cases: log2 fold change, soluble protein after heating vs DMSO (PISA); higher = thermal stabilisation; K562 lysate, 10 uM; active = over 0.2 and 3.5 SD of the protein, either way, in both replicates (recomputed)
erlotinib = compound: C#Cc1cccc(Nc2ncnc3cc(OCCOC)c(OCCOC)cc23)c1 [erlotinib]
Outline: (§1)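 K562 pellets were dounce-homogenised in PBS pH 7.4 with 1 mM MgCl2, and the crude extract at 1 mg/mL protein was treated with 10 μM compound for 30 min. Aliquots were heated for 3 min across 48°C-58°C, pooled, and brought to 0.5% NP-40 at 4°C; soluble protein was the supernatant after 21,000xg for 90 min. Soluble protein was quantified by TMTpro 16plex LC-MS/MS with channel sums equalised, and reported as log2 fold change in thermal stability against DMSO controls, with values from duplicates.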

[1] = compound: C/C(=N\NC(=O)C1=CC(=CC=C1)S(=O)(=O)N2CCOCC2)/C3=C(C=CC(=C3)Cl)O
Outline: as §1

[2] = compound: C1=CC(=CC=C1C2=NC3=C(N2)C=C(C=C3)C(=O)N)OC4=CC=C(C=C4)Cl
Outline: as §1

[3] = compound: C1=CC2=C(C=CC(=C2)/C=C\3/C(=O)NC(=NCC4=CC=CS4)S3)N=C1
Outline: as §1

[4] = compound: C1=CC2=NC=CN=C2C=C1/C=C/3\C(=O)NC(=O)S3
Outline: as §1

[5] = compound: C1=CC=C(C=C1)C2=NC(=C(N2)C3=CC=NC=C3)C4=CC(=C(C=C4)Cl)O
Outline: as §1

[6] = compound: C1=CC=C2C(=C1)C3=NNC4=CC=CC(=C43)C2=O
Outline: as §1

[7] = compound: C1CCN(C1)C(=O)NC2=CC=CC(=C2)NC3=NC=C(C(=N3)NCCC4=CN=CN4)Br
Outline: as §1

[8] = compound: C1CN(CCC1(CC2=CC=C(C=C2)Cl)N)C3=NC=NC4=C3C=CN4
Outline: as §1

IRAK-1-4 Inhibitor I = compound: C1COCCN1CCN2C3=CC=CC=C3N=C2NC(=O)C4=CC(=CC=C4)[N+](=O)[O-] [IRAK-1-4 Inhibitor I]
Outline: as §1

Measured: log2 fold change

TRMT12 (UniProt Q53H54)
Sequence of UniProt Q53H54 (Q53H54 whole entry, looked up): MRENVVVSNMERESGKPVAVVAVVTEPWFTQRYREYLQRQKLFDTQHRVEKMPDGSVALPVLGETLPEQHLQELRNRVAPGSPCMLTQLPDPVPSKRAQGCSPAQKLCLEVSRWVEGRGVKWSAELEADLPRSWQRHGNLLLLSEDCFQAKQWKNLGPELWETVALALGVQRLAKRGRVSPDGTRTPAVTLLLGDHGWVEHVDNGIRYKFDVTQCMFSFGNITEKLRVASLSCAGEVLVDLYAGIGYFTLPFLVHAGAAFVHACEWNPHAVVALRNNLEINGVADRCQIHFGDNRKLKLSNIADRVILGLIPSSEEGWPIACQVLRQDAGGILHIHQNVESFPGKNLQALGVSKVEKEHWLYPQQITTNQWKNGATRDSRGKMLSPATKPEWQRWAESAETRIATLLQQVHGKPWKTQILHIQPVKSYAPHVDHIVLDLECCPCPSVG
inactive: erlotinib 0.065 | [1] 0.01 | [2] 0.018 | [3] 0.058 | [4] -0.044 | [5] 0.106 | [6] -0.047 | [7] -0.064 | [8] 0.07 | IRAK-1-4 Inhibitor I -0.03

UBXN2B (UniProt Q14CS0)
Sequence of UniProt Q14CS0 (Q14CS0 whole entry, looked up): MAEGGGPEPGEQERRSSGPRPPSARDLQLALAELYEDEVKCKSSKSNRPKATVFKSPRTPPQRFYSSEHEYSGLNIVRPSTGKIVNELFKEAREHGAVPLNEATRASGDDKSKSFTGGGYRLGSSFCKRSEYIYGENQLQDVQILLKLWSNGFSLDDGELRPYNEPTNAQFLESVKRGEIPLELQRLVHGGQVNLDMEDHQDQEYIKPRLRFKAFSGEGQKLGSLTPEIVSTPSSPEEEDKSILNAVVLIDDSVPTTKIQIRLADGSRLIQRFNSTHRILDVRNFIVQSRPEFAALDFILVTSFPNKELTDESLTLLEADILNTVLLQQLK
inactive: erlotinib -0.008 | [1] -0.079 | [2] 0.073 | [3] -0.045 | [4] -0.01 | [5] -0.062 | [6] 0.149 | [7] -0.04 | [8] -0.046 | IRAK-1-4 Inhibitor I -0.028

TMEM97 (UniProt Q5BJF2)
Sequence of UniProt Q5BJF2 (Q5BJF2 whole entry, looked up): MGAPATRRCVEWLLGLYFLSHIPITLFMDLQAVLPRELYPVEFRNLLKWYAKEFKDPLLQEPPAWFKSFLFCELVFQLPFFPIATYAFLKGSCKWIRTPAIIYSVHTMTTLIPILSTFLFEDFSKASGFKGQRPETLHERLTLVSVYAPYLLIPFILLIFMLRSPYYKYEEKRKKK
inactive: erlotinib 0.01 | [1] 0.043 | [2] 0.036 | [3] 0.007 | [4] 0.019 | [5] 0 | [6] 0.002 | [7] -0.033 | [8] 0.018 | IRAK-1-4 Inhibitor I 0.091

UBL4A (UniProt P11441)
Sequence of UniProt P11441 (P11441 whole entry, looked up): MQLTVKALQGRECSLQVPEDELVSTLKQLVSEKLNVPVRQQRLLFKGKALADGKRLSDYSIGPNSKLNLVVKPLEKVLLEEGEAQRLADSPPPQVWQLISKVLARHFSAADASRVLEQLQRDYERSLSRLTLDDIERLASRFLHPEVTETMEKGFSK
inactive: erlotinib -0.04 | [1] 0.014 | [2] -0.069 | [3] 0.005 | [4] 0.087 | [5] 0.021 | [6] 0.04 | [7] 0.024 | [8] -0.028 | IRAK-1-4 Inhibitor I -0.042

TCF3 (UniProt P15923)
Sequence of UniProt P15923 (P15923 whole entry, looked up): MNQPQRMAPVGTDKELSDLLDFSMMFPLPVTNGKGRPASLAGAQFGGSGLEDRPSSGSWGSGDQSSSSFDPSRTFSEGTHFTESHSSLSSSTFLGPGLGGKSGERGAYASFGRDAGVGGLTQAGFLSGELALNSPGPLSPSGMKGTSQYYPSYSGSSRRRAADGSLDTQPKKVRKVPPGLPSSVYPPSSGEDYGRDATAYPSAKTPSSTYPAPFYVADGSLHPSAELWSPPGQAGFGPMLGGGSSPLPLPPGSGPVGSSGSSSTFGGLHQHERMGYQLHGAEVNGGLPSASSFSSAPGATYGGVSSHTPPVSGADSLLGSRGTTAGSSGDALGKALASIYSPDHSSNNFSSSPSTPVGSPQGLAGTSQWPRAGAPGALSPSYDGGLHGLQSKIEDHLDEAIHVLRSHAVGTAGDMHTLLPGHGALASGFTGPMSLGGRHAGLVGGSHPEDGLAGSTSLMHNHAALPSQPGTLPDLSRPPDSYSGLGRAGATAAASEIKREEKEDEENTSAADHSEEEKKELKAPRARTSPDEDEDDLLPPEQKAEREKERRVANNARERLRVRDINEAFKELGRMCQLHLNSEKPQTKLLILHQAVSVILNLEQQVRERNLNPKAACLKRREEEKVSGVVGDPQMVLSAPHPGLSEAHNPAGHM
inactive: erlotinib 0.027 | [1] -0.028 | [2] 0.067 | [3] 0.004 | [4] 0.016 | [5] 0.011 | [6] 0.07 | [7] -0.005 | [8] 0.022 | IRAK-1-4 Inhibitor I 0.04

TGFBRAP1 (UniProt Q8WUH2)
Sequence of UniProt Q8WUH2 (Q8WUH2 whole entry, looked up): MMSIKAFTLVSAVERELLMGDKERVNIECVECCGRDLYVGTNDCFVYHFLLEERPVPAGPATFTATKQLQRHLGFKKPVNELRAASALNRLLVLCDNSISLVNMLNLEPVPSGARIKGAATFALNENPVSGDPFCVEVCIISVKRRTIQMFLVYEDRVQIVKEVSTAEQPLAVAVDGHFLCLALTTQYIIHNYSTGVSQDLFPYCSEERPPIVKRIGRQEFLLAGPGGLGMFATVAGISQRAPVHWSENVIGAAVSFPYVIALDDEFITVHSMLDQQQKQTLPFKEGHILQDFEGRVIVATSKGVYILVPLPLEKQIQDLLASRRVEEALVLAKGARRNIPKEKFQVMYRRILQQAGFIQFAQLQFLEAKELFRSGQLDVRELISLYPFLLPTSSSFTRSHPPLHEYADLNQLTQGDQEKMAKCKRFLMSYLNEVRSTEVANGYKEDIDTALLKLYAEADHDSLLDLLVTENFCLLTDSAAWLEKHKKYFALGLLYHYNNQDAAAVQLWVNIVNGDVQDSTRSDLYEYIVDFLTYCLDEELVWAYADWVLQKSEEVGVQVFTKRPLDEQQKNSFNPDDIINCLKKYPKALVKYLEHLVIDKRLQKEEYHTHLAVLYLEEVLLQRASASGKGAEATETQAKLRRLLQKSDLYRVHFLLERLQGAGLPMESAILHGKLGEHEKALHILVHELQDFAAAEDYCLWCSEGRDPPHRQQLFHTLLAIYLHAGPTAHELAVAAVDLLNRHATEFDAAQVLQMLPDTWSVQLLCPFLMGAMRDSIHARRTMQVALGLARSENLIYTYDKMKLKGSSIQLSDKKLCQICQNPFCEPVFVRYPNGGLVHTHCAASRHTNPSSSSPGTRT
inactive: erlotinib 0.015 | [1] 0.057 | [2] -0.016 | [3] -0.002 | [4] -0.018 | [5] -0.02 | [6] -0.056 | [7] 0.023 | [8] 0.006 | IRAK-1-4 Inhibitor I -0.026

TMEM177 (UniProt Q53S58)
inactive: erlotinib 0.042 | [1] 0.06 | [2] -0.042 | [3] 0.016 | [4] -0.019 | [5] -0.054 | [6] 0.148 | [7] 0.019 | [8] 0.005 | IRAK-1-4 Inhibitor I 0

TRAF2 isoform 2 (UniProt Q12933)
inactive: erlotinib 0.026 | [1] -0.002 | [2] 0.008 | [3] 0.013 | [4] -0.016 | [5] -0.01 | [6] -0.015 | [7] -0.008 | [8] 0.029 | IRAK-1-4 Inhibitor I 0.033

TTI1 (UniProt O43156)
Sequence of UniProt O43156 (O43156 whole entry, looked up): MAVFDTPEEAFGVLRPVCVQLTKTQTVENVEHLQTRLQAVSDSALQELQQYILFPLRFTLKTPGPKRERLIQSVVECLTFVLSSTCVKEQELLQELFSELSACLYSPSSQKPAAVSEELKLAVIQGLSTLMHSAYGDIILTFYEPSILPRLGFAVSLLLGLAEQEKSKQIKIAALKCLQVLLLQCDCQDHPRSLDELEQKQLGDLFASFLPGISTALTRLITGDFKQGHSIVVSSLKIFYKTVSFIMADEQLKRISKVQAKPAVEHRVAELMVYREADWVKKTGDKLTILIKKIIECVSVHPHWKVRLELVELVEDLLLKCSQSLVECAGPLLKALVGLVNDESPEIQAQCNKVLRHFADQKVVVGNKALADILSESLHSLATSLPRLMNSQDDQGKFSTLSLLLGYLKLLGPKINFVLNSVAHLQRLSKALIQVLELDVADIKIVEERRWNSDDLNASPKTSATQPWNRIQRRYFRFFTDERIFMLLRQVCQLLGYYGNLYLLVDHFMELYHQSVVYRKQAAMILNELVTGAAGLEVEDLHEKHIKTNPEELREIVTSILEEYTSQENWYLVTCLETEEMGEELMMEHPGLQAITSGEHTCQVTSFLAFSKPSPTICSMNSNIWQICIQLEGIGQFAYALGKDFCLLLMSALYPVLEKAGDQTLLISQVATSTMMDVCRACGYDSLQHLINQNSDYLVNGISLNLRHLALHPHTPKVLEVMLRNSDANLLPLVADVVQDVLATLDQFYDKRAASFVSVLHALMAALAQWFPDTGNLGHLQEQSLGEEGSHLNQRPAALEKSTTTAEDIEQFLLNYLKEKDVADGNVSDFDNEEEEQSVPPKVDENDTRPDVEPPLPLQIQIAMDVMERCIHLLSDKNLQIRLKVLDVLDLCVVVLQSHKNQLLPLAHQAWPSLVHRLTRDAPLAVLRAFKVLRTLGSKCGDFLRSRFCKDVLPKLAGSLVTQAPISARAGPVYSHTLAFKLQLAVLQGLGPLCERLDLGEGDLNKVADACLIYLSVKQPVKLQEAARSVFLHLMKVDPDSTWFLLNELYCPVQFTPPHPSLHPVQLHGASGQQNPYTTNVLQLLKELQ
inactive: erlotinib -0.017 | [1] 0.033 | [2] -0.049 | [3] 0.003 | [4] -0.012 | [5] -0.02 | [6] -0.003 | [7] -0.032 | [8] -0.037 | IRAK-1-4 Inhibitor I 0.015

TYW3 (UniProt Q6IPR3)
inactive: erlotinib -0.002 | [1] 0.003 | [2] 0.063 | [3] -0.032 | [4] -0.008 | [5] 0.002 | [6] -0.07 | [7] -0.054 | [8] 0.014 | IRAK-1-4 Inhibitor I 0.018

TMEM263 (UniProt Q8WUH6)
inactive: erlotinib -0.114 | [1] -0.104 | [2] 0.273 | [3] -0.119 | [4] -0.022 | [5] -0.05 | [6] -0.012 | [7] -0.006 | [8] 0.095 | IRAK-1-4 Inhibitor I 0.026

TCP11L1 (UniProt Q9NUJ3)
Sequence of UniProt Q9NUJ3 (Q9NUJ3 whole entry, looked up): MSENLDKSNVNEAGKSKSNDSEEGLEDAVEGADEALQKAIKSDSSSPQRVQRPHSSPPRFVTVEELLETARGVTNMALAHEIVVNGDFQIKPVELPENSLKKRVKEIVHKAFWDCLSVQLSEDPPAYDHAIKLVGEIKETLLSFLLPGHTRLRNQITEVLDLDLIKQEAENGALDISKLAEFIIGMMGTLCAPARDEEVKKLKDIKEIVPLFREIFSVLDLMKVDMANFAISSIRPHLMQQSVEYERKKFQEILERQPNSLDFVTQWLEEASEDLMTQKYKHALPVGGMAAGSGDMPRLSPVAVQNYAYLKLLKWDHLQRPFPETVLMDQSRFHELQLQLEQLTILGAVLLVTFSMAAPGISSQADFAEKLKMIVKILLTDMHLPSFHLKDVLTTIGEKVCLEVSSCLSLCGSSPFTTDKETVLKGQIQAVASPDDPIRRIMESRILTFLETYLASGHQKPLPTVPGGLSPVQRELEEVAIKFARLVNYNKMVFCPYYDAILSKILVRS
inactive: erlotinib 0.082 | [1] 0.032 | [2] 0.032 | [3] 0.033 | [4] -0.053 | [5] 0.075 | [6] -0.069 | [7] -0.005 | [8] 0.094 | IRAK-1-4 Inhibitor I 0.001

TMEM199 (UniProt Q8N511)
Sequence of UniProt Q8N511 (Q8N511 whole entry, looked up): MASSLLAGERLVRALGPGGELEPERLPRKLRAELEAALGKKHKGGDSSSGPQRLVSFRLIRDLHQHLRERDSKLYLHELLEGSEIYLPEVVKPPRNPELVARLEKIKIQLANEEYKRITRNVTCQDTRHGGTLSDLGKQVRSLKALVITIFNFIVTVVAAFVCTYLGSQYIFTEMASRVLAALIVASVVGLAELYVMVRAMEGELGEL
inactive: erlotinib 0.002 | [1] -0.03 | [2] -0.034 | [3] 0.032 | [4] 0.018 | [5] -0.013 | [6] -0.087 | [7] -0.065 | [8] 0.027 | IRAK-1-4 Inhibitor I -0.033

TUBB4B (UniProt P68371)
Sequence of UniProt P68371 (P68371 whole entry, looked up): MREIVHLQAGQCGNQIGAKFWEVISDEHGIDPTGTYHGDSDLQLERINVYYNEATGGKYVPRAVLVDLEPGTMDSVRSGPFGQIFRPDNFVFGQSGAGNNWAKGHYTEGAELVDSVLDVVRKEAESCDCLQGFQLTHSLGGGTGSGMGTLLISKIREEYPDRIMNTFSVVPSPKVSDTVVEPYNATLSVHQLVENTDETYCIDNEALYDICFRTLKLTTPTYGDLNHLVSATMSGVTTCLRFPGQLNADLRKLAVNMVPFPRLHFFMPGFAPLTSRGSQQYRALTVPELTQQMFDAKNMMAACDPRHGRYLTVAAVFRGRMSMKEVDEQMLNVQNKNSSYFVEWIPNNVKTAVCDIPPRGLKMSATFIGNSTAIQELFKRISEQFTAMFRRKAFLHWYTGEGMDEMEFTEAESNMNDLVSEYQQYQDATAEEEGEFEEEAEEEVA
inactive: erlotinib 0.008 | [1] -0.059 | [2] 0.019 | [3] -0.018 | [4] 0.005 | [5] -0.024 | [6] -0.011 | [7] 0.019 | [8] 0.03 | IRAK-1-4 Inhibitor I 0.04
